Experimental data published in PubChem BioAssay (NCI).
Compounds without any hit were thinned out: in the full panel of roughly 83,000, 20% have a hit.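 Single-dose data. Exposure time 48 hours. Values below 10 considered active.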 Values without a mark were called inactive. The source made the active and inactive calls.

Legend:
Assay in all cases: NCI-60 one-dose screen, 48 h (100 = growth as untreated, 0 = no growth, -100 = all killed)
Settings in all cases: 10 µM
HCT-15 colon = tested on: HCT-15 colon
HT29 colon = tested on: HT29 colon
SNB-75 CNS = tested on: SNB-75 CNS
SNB-19 CNS = tested on: SNB-19 CNS
U251 CNS = tested on: U251 CNS
PC-3 prostate = tested on: PC-3 prostate
SK-MEL-5 melanoma = tested on: SK-MEL-5 melanoma
UACC-62 melanoma = tested on: UACC-62 melanoma
LOX IMVI melanoma = tested on: LOX IMVI melanoma
SK-MEL-28 melanoma = tested on: SK-MEL-28 melanoma
SK-MEL-2 melanoma = tested on: SK-MEL-2 melanoma
SN12C renal = tested on: SN12C renal
UO-31 renal = tested on: UO-31 renal
TK-10 renal = tested on: TK-10 renal
ACHN renal = tested on: ACHN renal
CAKI-1 renal = tested on: CAKI-1 renal
A498 renal = tested on: A498 renal
CCRF-CEM leukemia = tested on: CCRF-CEM leukemia
MOLT-4 leukemia = tested on: MOLT-4 leukemia

Row | Structure (SMILES) | growth (HCT-15 colon) | growth (HT29 colon) | growth (SNB-75 CNS) | growth (SNB-19 CNS) | growth (U251 CNS) | growth (PC-3 prostate) | growth (SK-MEL-5 melanoma) | growth (UACC-62 melanoma) | growth (LOX IMVI melanoma) | growth (SK-MEL-28 melanoma) | growth (SK-MEL-2 melanoma) | growth (SN12C renal) | growth (UO-31 renal) | growth (TK-10 renal) | growth (ACHN renal) | growth (CAKI-1 renal) | growth (A498 renal) | growth (CCRF-CEM leukemia) | growth (MOLT-4 leukemia)
1 | CCOC(=O)c1sc(Nc2ncccn2)nc1-c1ccccn1 | 50.8% | 99.6% | 108% | 91.5% | 73.2% | 86.3% | 83.2% | 97.6% | 79.9% | 94.7% | 60.4% | 92% | 62.4% | 102% | 88.4% | 57.2% | 90.2% | 46.2% | 73.1%
2 | CN1CCN(c2nc(-c3cccnc3)nc3sc4c(c23)CCCCCC4)CC1 | 93.2% | 91.3% | 67.4% | 101% | 72.3% | 66.7% | 87.9% | 103% | 78.6% | 99.7% | 114% | 90.8% | 75% | 108% | 89.6% | 86.7% | 99.3% | 92.4% | 39.6%
3 | C=CCOc1ccc2c(c1)CC=C1[C@@H]2CC[C@]2(C)C(=O)/C(=N/O)C[C@@H]12 | 15% | 26.8% | 115% | 104% | 89.5% | 87% | 84.7% | 108% | 66.9% | 105% | 106% | 88.3% | 86% | 72.3% | 55.4% | 50.4% | 96.6% | 30.9% | 46%
4 | O=C1/C(=C/c2ccc([N+](=O)[O-])s2)Oc2ccc(Cl)cc21 | -40% (active) | -36.1% (active) | -15% (active) | 7.13% (active) | -65.4% (active) | -48% (active) | -88.7% (active) | -82.4% (active) | -70.1% (active) | -56.8% (active) | -53.7% (active) | -54.3% (active) | -89.4% (active) | -32.7% (active) | -71.1% (active) | -29.9% (active) | 9.57% (active) | 2.86% (active) | -15.7% (active)
5 | COc1ccc(-c2ccc(-c3ccc(C(=N)N)c(F)c3)s2)cc1 | -78.9% (active) | -90% (active) | -98.9% (active) | -89.6% (active) | -95.1% (active) | -88.6% (active) | -93.9% (active) | -88.9% (active) | -84.3% (active) | -91.5% (active) | -75.3% (active) | -79.2% (active) | -86.8% (active) | -96.4% (active) | -89.7% (active) | -89.8% (active) | -97.4% (active) | -68.3% (active) | -80.1% (active)
6 | CCCCCC(=O)N1c2ccccc2NC2=C(C(=O)CC(c3ccc(OC)c(OC)c3)C2)C1c1ccc(C(F)(F)F)cc1 (stereo not drawn) | 60.6% | 88% | 82.7% | 58.1% | 49.5% | 16.4% | 18.8% | 53.9% | 60.8% | 86.7% | 47.8% | 62% | 44.9% | 64.4% | 58.3% | 65.6% | 57.2% | 43.5% | 37%
7 | COc1ccccc1NC1=C(N2CCCCC2)C(=O)c2ccccc2C1=O | 86.1% | 70.6% | 71.1% | 90.2% | 84.5% | 33.5% | 69% | 81.4% | 86.8% | 96.1% | 98.2% | 84.6% | 75.3% | 96.2% | 88% | 85.8% | 39.4% | 72.5% | 58.8%
8 | c1ccc(COCC[P+](c2ccccc2)(c2ccccc2)c2ccccc2)cc1 | 71.9% | 1.21% (active) | -5.5% (active) | 9.79% (active) | 5.43% (active) | -4.87% (active) | -72% (active) | 2.32% (active) | -32.2% (active) | 14.6% | -14.8% (active) | 5.38% (active) | 46.9% | 8.09% (active) | 45.2% | 59.9% | -2.41% (active) | 2.79% (active) | -10.1% (active)
9 | COc1cc(Nc2ccnc(N3CCN(c4ccnc5cc(Cl)ccc45)CC3)n2)cc(OC)c1 | 9.9% (active) | -15.1% (active) | -13.9% (active) | 39.1% | 12.6% | 3.31% (active) | -55.2% (active) | -21.6% (active) | 3.24% (active) | 11.9% | -42.2% (active) | 19% | -1.54% (active) | -4.71% (active) | 13.2% | 20.2% | -1.87% (active) | 3.84% (active) | -45.9% (active)
10 | Cc1cc2cc3c(=O)[nH]c(=O)cc-3n(CC(O)C(O)C(O)CO)c2cc1C (stereo not drawn) | 105% | 110% | 103% | 114% | 104% | 99.9% | 110% | 112% | 99.8% | 114% | 120% | 113% | 99.2% | 125% | 75.1% | 87.9% | 109% | 105% | 99.8%
11 | CC1(CO)CCCC12OCCO2 (stereo not drawn) | 101% | 98.6% | 97.2% | 105% | 102% | 103% | 100% | 100% | 104% | 108% | 95.2% | 100% | 93.7% | 107% | 102% | 101% | 94.1% | 97.3% | 107%
12 | CS(=O)(=O)Nc1ccc(OCc2nnc(-c3ccc(Cl)cc3)o2)c(F)c1 | 88% | 105% | 82.7% | 93.5% | 99% | 91% | 92.3% | 83.7% | 82.9% | 102% | 112% | 88.1% | 74.1% | 111% | 86% | 91.3% | 62.5% | 97.5% | 81%
13 | CCCCc1ccc(NC(=O)N(CCCl)N=O)cc1 | 102% | 99.6% | 90.4% | 88.5% | 80.8% | 94% | 97.9% | 86.2% | 89.3% | 101% | 94.8% | 96.1% | 81.3% | 105% | 106% | 99.3% | 103% | 88.2% | 98.7%
14 | CCCCCCOc1ccc(/C=C/C(=O)c2ccc(B(O)O)cc2)cc1 | 75.1% | 74.5% | 58.5% | 104% | 77.5% | 72.6% | 81.4% | 79% | 83.7% | 106% | 78% | 71.4% | 51.6% | 85.2% | 89.5% | 61.5% | 70.4% | 59.1% | 58.3%
15 | CC(=O)c1c(O)cc2c3c1OC(C)(C)C1CCC(C)(CC31)O2 (stereo not drawn) | 97.5% | 90.6% | 96% | 98.7% | 102% | 88.8% | 83.1% | 88.5% | 97.9% | 111% | 99.2% | 99.6% | 77.8% | 110% | 95.1% | 89.5% | 76% | 106% | 78.9%
16 | Cc1ccc(C)c2c1sc1nc3n[nH]c(N)c3c(=N)n12 | 102% | 111% | 88.5% | 99% | 100% | 85.7% | 99.3% | 108% | 96.2% | 106% | 96.1% | 104% | 85.8% | 116% | 101% | 90.5% | 103% | 97.3% | 96%
17 | CCCCCCCCCCCCCCCCn1cc[n+](C)c1 | 9.85% (active) | -100% (active) | -98.6% (active) | -75.9% (active) | -70% (active) | -69.7% (active) | -95.2% (active) | -94.6% (active) | -50.4% (active) | -86.2% (active) | -64.5% (active) | -94.6% (active) | -85.9% (active) | -80.4% (active) | -0.6% (active) | -83.5% (active) | -65.3% (active) | 33.6% | 17.2%
